# Measured values from PubChem BioAssay (EPA / NIEHS).
# Inconclusive results are not listed. Calls of active or inactive are those of the source. The calls were made as follows, unless noted: active = hit-call score of the fitted dose curve at least 0.9, where 1 is the maximum; inconclusive = response in the unintended direction; inactive = score below 0.9.
# Columns and labels:
# [1] = biological target: human Beta-secretase (BACE), BACE1 (gene 23621) (UniProt P56817); experiment: NVS_ENZ_hBACE: NovaScreen (NVS) Enzymatic Assay for human Beta-secretase (BACE) (AID 2283140);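 also: hits are inhibitors that reduce fluorescent substrate signal versus DMSO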
# In short: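 Fluorescence intensity read-out of protease activity defines this endpoint; signal loss relative to DMSO baseline marks inhibition. Recombinant enzyme from SF9 cells, cell-free format, 1 h exposure. Single-concentration duplicate screen (25 uM) precedes concentration-series follow-up.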
# [2] = biological target: Cytochrome P450 3A4 (Homo sapiens) (UniProt P08684); experiment: NVS_ADME_hCYP3A4: NovaScreen (NVS) CYP450-related Enzyme Activity (ADME) Assay for human CYP3A4 (AID 2283110)
# In short: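 Compounds screened in duplicate at 10 uM, with follow-up concentration-response for actives, against insect-cell-expressed recombinant enzyme. Activity read by fluorescence 0.33 h after dosing; loss of signal versus acetonitrile control indicates inhibition.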
# [3] = biological target: rat CYP2A2, Cyp2a2 (gene 24895) (UniProt P15149); experiment: NVS_ADME_rCYP2A2: NovaScreen (NVS) CYP450-related Enzyme Activity (ADME) Assay for rat CYP2A2 (AID 2283116)
# In short: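 Compounds first tested in duplicate at 10 uM, then in singleton concentration series up to 20 uM when over threshold. Activity of the recombinant enzyme read by fluorescence at 0.2 h, normalised to acetonitrile vehicle.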
# [4] = biological target: human Matrix Metalloproteinase-9 (MMP9), MMP9 (gene 4318) (UniProt P14780); experiment: NVS_ENZ_hMMP9: NovaScreen (NVS) Enzymatic Assay for human Matrix Metalloproteinase-9 (MMP9) (AID 2283190);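 also: cell-free recombinant MMP9 protease activity read by fluorescent substrate signal; active means inhibition seen as loss of fluorescence signal versus DMSO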
# In short: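 Extracted enzyme, fluorescent substrate, 1 h post-dose read. Single conc 25 uM in duplicate, then concentration series for actives. Activity = signal loss relative to DMSO negative control.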
# [5] = biological target: human Ephrin type-A Receptor 1 (EphA1), EPHA1 (gene 2041) (UniProt P21709); experiment: NVS_ENZ_hEphA1: NovaScreen (NVS) Enzymatic Assay for human Ephrin type-A Receptor 1 (EphA1) (AID 2283158);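 also: activity is signal loss versus DMSO meaning EphA1 kinase inhibition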
# In short: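 Here the EphA1 protein is recombinant and the substrate fluorescent, with electrophoretic separation before fluorescence detection at 1 hour. Signal loss against DMSO defines activity; plate controls included; follow-up concentration series reach 50 uM.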
# [6] = biological target: human Phosphodiesterase 10 (PDE10), PDE10A (gene 10846) (UniProt Q9Y233); experiment: NVS_ENZ_hPDE10: NovaScreen (NVS) Enzymatic Assay for human Phosphodiesterase 10 (PDE10) (AID 2283195)
# In short: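 Fluorescence readout after mobility-shift separation of substrate and product, 1 h reaction with recombinant human enzyme. Single-concentration duplicates at 25 uM, then concentration-response up to 50 uM for chemicals reaching threshold; DMSO baseline.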
# [7] = biological target: human Esterase Plasma (ES), BCHE (gene 590) (UniProt P06276); experiment: NVS_ENZ_hES: NovaScreen (NVS) Enzymatic Assay for human Esterase Plasma (ES) (AID 2283157)
# In short: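 Primary single-concentration screen at 25 uM in duplicate, then concentration-response to a 50 uM top dose. Human plasma esterase activity detected colorimetrically after 0.25 h incubation, with DMSO as baseline.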
# [8] = biological target: human Phosphoinositide 3-kinase alpha (PI3Ka), PIK3CA (gene 5290) (UniProt P42336); experiment: NVS_ENZ_hPI3Ka: NovaScreen (NVS) Enzymatic Assay for human Phosphoinositide 3-kinase alpha (PI3Ka) (AID 2283196)
# In short: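 Fluorescence/mobility-shift readout of substrate conversion by recombinant enzyme, 1 h post-dosing. Primary screen in duplicate at 25 uM; actives (e.g. ≥30% inhibition) retested in singleton concentration-response, top concentration 50 uM.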
# [9] = biological target: rat CYP2A1, Cyp2a1 (gene 24894) (UniProt P11711); experiment: NVS_ADME_rCYP2A1: NovaScreen (NVS) CYP450-related Enzyme Activity (ADME) Assay for rat CYP2A1 (AID 2283114; active = hit-call score of the fitted dose curve at least 0.9, where 1 is the maximum; inactive = score below 0.9)
# In short: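 Cell-free fluorescence enzyme-activity read on recombinant rat CYP2A1, taken 0.75 h post-dosing. Compounds were screened in duplicate at 10 uM, then hits tested in concentration series (max 20 uM); inhibition scored relative to acetonitrile baseline.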
# [10] = biological target: human Caspase 5 (CASP5), CASP5 (gene 838) (UniProt P51878); experiment: NVS_ENZ_hCASP5: NovaScreen (NVS) Enzymatic Assay for human Caspase 5 (CASP5) (AID 2283137)
# In short: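 Chemicals were first tested in duplicate at 25 uM against recombinant caspase 5 from E. coli. Activity was read by fluorescence intensity 2 hours after dosing. Those passing a preset inhibition threshold were retested in singleton concentration-response up to 50 uM.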
# [11] = biological target: human Dual Specificity Protein Phosphatase 3 (DUSP3), DUSP3 (gene 1845) (UniProt P51452); experiment: NVS_ENZ_hDUSP3: NovaScreen (NVS) Enzymatic Assay for human Dual Specificity Protein Phosphatase 3 (DUSP3) (AID 2283152);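 also: phosphatase activity of recombinant human DUSP3 on a fluorogenic substrate without cells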
# In short: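 Cell-free fluorescence-intensity enzyme activity assay with recombinant protein and substrate; loss of signal fitted relative to DMSO baseline. Primary screen in duplicate at 25 uM, actives then run in concentration series; measured 0 h after dosing.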
# [12] = biological target: human Vascular Endothelial Growth Factor Receptor 1 (VEGFR1), FLT1 (gene 2321) (UniProt P17948); experiment: NVS_ENZ_hVEGFR1: NovaScreen (NVS) Enzymatic Assay for human Vascular Endothelial Growth Factor Receptor 1 (VEGFR1) (AID 2283226)
# In short: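 Kinase activity of recombinant human VEGFR1 was read by fluorescence after electrophoretic separation of product from substrate, 1 h post-dosing; initial duplicate single-point testing at 25 uM, followed by concentration-series follow-up, with DMSO as baseline.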
# [13] = biological target: Cytochrome P450 2C19 (Homo sapiens) (UniProt P33261); experiment: NVS_ADME_hCYP2C19: NovaScreen (NVS) CYP450-related Enzyme Activity (ADME) Assay for human CYP2C19 (AID 2283113);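 also: potency for inhibition seen as loss of fluorescent signal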
# In short: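 Biochemical CYP2C19 inhibition screen: insect-cell recombinant protein plus fluorescent substrate, 1 h, fluorescence intensity. Acetonitrile defined baseline activity. Single 10 uM concentration in duplicate, with concentration-response follow-up for actives.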
# human Phosphoinositide 3-kinase alpha (PI3Ka), PIK3CA (gene 5290), sequence (P42336 whole entry, looked up): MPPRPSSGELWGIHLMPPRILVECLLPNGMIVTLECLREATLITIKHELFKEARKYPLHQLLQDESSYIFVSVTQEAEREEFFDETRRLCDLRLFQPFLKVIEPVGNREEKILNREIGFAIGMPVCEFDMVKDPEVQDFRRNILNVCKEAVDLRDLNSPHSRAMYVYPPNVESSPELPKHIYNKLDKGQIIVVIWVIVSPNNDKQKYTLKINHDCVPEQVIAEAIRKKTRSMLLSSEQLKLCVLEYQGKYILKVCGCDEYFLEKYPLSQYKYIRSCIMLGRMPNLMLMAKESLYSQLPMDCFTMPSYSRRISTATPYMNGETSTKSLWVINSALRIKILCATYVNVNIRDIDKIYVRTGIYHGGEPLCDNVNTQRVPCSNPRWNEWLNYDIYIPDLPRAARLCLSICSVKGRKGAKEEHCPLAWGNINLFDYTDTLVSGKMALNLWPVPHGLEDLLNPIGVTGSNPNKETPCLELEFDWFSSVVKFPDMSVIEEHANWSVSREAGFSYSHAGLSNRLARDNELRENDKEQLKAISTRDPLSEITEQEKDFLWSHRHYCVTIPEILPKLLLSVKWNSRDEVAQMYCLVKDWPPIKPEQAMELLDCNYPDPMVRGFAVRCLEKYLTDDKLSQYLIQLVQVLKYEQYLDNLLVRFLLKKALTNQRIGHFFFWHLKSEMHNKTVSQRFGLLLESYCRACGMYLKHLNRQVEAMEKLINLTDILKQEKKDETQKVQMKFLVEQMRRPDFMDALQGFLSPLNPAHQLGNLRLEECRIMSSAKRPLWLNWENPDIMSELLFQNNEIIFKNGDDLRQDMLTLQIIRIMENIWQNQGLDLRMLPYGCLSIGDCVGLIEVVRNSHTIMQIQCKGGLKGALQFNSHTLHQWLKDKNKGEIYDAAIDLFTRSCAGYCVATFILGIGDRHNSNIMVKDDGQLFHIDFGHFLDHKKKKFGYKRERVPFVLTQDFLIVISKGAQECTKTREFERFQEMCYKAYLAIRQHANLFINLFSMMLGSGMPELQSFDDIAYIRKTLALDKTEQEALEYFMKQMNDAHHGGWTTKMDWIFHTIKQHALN
# human Ephrin type-A Receptor 1 (EphA1), EPHA1 (gene 2041), sequence (P21709 whole entry, looked up): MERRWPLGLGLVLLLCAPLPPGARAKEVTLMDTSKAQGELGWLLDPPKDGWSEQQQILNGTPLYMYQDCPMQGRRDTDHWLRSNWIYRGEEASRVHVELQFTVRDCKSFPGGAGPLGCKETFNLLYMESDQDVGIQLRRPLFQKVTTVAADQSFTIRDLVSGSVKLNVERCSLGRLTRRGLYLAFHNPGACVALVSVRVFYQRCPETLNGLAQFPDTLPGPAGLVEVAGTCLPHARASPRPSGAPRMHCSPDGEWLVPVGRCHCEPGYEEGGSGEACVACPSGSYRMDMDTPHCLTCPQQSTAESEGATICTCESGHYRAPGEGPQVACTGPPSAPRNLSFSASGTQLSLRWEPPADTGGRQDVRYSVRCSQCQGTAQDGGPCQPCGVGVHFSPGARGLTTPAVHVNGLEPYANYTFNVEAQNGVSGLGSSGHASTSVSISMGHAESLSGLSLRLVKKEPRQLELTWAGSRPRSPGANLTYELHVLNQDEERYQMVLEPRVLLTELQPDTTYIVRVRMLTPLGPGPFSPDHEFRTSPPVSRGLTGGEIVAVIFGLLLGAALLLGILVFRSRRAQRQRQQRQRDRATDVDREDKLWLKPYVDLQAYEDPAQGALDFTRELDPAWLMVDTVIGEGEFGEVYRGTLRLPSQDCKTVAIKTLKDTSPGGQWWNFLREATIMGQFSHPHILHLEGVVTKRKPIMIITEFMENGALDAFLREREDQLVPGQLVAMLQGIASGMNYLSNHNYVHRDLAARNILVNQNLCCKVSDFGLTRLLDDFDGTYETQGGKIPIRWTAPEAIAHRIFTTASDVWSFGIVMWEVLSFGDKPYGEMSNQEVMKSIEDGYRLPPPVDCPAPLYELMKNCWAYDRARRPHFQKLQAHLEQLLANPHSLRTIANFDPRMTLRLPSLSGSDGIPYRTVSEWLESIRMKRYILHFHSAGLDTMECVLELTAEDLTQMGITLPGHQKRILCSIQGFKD
# human Beta-secretase (BACE), BACE1 (gene 23621), sequence (P56817 whole entry, looked up): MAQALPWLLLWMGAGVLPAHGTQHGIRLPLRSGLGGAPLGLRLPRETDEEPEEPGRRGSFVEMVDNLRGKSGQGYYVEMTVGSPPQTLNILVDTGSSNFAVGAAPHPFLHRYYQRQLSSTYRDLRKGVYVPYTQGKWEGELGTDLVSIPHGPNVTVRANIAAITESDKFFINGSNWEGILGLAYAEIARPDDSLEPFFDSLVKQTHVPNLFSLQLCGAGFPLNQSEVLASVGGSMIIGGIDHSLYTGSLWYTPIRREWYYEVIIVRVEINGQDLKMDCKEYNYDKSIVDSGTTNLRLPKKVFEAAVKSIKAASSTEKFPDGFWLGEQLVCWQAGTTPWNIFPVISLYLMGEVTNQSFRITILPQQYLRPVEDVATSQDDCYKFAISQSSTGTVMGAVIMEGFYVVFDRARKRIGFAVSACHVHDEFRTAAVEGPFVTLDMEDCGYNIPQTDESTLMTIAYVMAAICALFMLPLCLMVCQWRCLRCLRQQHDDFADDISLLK
# human Matrix Metalloproteinase-9 (MMP9), MMP9 (gene 4318), sequence (P14780 whole entry, looked up): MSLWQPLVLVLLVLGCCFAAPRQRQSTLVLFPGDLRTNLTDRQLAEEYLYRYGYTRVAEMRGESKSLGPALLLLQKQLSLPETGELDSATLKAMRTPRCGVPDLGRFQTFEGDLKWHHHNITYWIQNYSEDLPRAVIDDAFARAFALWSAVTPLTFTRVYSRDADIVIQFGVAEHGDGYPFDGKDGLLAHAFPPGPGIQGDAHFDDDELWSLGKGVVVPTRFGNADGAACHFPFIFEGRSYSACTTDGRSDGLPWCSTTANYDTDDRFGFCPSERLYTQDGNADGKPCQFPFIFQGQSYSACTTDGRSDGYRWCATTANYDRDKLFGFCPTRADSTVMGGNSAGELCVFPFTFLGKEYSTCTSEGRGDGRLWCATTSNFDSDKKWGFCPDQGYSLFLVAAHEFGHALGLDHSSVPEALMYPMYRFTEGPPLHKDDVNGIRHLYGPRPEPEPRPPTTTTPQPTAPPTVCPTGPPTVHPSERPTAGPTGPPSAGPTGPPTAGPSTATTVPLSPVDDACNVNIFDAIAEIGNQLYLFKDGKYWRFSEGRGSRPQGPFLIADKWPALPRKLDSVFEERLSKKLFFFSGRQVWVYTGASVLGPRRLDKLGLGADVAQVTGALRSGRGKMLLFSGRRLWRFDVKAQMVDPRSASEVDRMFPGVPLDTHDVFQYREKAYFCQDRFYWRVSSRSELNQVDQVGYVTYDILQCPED
# human Dual Specificity Protein Phosphatase 3 (DUSP3), DUSP3 (gene 1845), sequence (P51452 whole entry, looked up): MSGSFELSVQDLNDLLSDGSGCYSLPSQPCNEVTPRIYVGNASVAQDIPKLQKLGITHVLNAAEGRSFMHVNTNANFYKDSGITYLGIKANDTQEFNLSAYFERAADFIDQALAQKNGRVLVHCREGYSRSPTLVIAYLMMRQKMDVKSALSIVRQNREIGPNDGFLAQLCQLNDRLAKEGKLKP
# human Caspase 5 (CASP5), CASP5 (gene 838), sequence (P51878 whole entry, looked up): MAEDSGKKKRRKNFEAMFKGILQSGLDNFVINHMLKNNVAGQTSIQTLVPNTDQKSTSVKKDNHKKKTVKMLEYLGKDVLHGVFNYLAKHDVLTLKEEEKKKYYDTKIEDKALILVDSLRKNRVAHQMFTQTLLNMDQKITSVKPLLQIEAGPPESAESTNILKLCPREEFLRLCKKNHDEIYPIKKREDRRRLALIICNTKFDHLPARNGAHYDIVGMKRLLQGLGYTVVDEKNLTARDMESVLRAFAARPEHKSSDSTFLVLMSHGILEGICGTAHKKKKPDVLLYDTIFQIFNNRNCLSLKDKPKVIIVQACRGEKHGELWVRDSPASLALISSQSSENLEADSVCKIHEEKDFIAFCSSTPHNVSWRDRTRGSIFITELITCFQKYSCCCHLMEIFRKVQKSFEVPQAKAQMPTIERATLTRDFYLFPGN
# human Phosphodiesterase 10 (PDE10), PDE10A (gene 10846), sequence (Q9Y233 whole entry, looked up): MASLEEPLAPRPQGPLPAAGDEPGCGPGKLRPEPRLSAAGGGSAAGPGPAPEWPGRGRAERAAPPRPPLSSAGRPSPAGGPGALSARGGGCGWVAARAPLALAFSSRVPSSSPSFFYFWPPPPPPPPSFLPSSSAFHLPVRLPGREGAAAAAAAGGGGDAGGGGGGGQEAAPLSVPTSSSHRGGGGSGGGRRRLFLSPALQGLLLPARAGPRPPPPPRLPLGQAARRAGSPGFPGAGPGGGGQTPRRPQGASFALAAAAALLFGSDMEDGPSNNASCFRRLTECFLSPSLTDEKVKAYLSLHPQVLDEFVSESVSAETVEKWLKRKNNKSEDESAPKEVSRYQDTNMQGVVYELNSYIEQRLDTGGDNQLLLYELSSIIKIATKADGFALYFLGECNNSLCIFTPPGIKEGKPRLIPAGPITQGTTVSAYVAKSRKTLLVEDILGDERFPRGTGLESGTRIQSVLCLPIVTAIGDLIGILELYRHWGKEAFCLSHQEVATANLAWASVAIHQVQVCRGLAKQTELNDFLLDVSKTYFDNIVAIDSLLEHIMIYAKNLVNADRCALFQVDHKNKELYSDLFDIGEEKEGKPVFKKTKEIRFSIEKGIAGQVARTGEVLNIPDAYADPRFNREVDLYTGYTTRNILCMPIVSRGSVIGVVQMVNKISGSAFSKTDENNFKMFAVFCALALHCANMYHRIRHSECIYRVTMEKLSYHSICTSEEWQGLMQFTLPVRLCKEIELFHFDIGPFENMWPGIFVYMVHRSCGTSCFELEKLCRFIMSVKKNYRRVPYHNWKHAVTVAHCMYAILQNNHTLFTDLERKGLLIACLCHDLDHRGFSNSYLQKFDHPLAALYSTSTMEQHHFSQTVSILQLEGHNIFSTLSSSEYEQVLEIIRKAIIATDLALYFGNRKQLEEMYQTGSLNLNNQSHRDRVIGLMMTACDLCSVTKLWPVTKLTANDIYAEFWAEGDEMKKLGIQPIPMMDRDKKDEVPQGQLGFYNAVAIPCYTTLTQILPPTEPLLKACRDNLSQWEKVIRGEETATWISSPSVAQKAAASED
smiles,measurement,setting,value
CCCCCC(C)=O,outcome,[1],inactive
C1CCCCC1,outcome,[2],inactive
CC1(C)C(=O)N(Cl)C(=O)N1Br,AC50,[3],5.02 µM (active)
CCOCCOCCOCC,outcome,[1],inactive
same,AC50,[4],15.4 µM (active)
CCC(C)c1cc([N+](=O)[O-])cc([N+](=O)[O-])c1OC(=O)OC(C)C (centres undefined),AC50,[5],14 µM (active)
same,outcome,[6],inactive
CC(C)(C)CC(C)(C)c1ccc(OCCOCC[N+](C)(C)Cc2ccccc2)cc1,AC50,[7],0.791 µM (active)
same,AC50,[8],9.05 µM (active)
C=Cc1ccc(C)cc1,outcome,[9],inactive
COC(C)(C)CCO,outcome,[1],inactive
c1ccc2cc(Nc3ccc(Nc4ccc5ccccc5c4)cc3)ccc2c1,outcome,[10],inactive
same,AC50,[1],13.1 µM (active)
same,AC50,[11],22.4 µM (active)
same,outcome,[5],inactive
same,AC50,[8],17.6 µM (active)
COCCOC(=O)c1ccccc1C(=O)OCCOC,AC50,[7],18.6 µM (active)
same,outcome,[5],inactive
same,outcome,[8],inactive
same,outcome,[12],inactive
Cc1cc(CCC(=O)OCCOCCOCCOC(=O)CCc2cc(C)c(O)c(C(C)(C)C)c2)cc(C(C)(C)C)c1O,AC50,[13],2.45 µM (active)
CC(C)(N=C=O)c1cccc(C(C)(C)N=C=O)c1,outcome,[1],inactive
same,outcome,[5],inactive
same,AC50,[4],0.933 µM (active)
same,AC50,[8],9.87 µM (active)
CCN(CC)C(=O)N(CC)CC,AC50,[5],25 µM (active)
Cc1ncc([N+](=O)[O-])n1CCO,AC50,[5],11.7 µM (active)
same,outcome,[6],inactive
O=C1c2ccccc2C(=O)c2c(O)ccc(O)c21,AC50,[10],7.12 µM (active)
same,AC50,[1],25 µM (active)
CC(=O)C(C)O (centres undefined),outcome,[5],inactive
C=C(C)C(=O)OCC(CC)(COC(=O)C(=C)C)COC(=O)C(=C)C,AC50,[1],17.1 µM (active)
same,AC50,[11],12.4 µM (active)
same,AC50,[4],0.749 µM (active)
